Here are results for 103 compounds from PubChem BioAssay AID1347420 (Sanford-Burnham Center for Chemical Genomics, 2020).

Screen size: about 1,300 compounds; about 980 (75%) were called active. Inconclusive results (about 4%) are left out. The list shows a part of the results. A number with no mark means an inactive call.

The target in the assay is Sulfhydryl oxidase 1 (Homo sapiens) (UniProt O00391). As to the kind of experiment: QSOX1 enzyme inhibitors, primary screen, biochemical, HyperBlu H2O2 luminescence, HTS (AID 1347420). Note: values above 100% were filed as inconclusive. The settings on record: recombinant QSOX1, HyperBlu H2O2 luminescence; at 12.5 µM; hits give high values; active = any value above zero.
Sulfhydryl oxidase 1 (Homo sapiens), sequence (O00391 whole entry, looked up): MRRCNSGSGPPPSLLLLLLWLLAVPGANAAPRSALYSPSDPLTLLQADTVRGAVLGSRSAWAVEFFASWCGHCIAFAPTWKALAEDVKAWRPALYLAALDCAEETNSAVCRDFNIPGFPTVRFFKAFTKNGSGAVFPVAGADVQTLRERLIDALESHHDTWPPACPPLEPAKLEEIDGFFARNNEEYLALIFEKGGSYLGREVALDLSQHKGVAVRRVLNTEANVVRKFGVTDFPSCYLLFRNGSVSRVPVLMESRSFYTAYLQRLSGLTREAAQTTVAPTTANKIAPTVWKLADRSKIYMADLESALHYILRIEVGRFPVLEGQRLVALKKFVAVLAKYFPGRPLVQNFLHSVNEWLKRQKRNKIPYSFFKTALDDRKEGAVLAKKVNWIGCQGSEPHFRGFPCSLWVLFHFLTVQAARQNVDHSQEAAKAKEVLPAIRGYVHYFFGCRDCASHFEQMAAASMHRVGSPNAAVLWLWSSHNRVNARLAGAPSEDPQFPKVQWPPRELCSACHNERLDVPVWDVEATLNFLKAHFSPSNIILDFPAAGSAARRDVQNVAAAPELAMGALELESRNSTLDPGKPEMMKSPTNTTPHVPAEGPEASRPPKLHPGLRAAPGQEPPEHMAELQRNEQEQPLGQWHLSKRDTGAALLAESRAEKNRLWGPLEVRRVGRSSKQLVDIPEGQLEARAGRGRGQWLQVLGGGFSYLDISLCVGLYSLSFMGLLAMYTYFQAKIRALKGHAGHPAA
As for `CC1=C(CC(=O)O)c2cc(F)ccc2/C1=C\c1ccc(S(C)(=O)=O)cc1`, the inhibition – broadly, the drop in the measured response relative to a control, in per cent – is 13.7% (active).

Regarding `COc1ccc(/C=C2\COc3ccc(C)cc3C2=O)cc1O`, the inhibition is 75.9% (active).

With `CCOC(=O)C1=C(C)NC(C)=C(C(=O)OC)C1c1cccc([N+](=O)[O-])c1` (stereo not drawn), the inhibition was 14% (active).

`CC(=O)Oc1ccccc1C(=O)O`: the inhibition was 12.4% (active).

On to `Cn1cc(C(F)(F)F)nc1-c1ccc(OCC(O)CNCCOc2ccc(O)c(C(N)=O)c2)cc1` (stereo not drawn), for which the inhibition is 45.1% (active).

In the case of `CC1C(=O)N(C)C(=O)c2nc[nH]c21` (stereo not drawn), the inhibition is 2.6% (active).

As for `NC1(C(=O)O)CCCCC1`, the inhibition is 12.2% (active).

Regarding `Nc1ccn([C@H]2CC[C@@H](CO)O2)c(=O)n1`, the inhibition is 9.9% (active).

`Nc1nc2c(ncn2COCCO)c(=O)[nH]1`: the inhibition was 19.3% (active).

In the case of `C#CCN1C(C)=C(C(=O)OC)C(c2cccc([N+](=O)[O-])c2)C(C(=O)OCC)=C1C` (stereo not drawn), the inhibition is 7.8% (active).

Take `CC/C(=C(\c1ccccc1)c1ccc(OCCN(C)C)cc1)c1ccccc1`: the inhibition is -2.1%.

`CCN(CC)CCNC(=O)c1cc(S(C)(=O)=O)ccc1OC`: the inhibition was 0.6% (active).

For the compound `N[C@@H](Cc1c[nH]c2ccccc12)C(=O)O`, the inhibition was 3.4% (active).

Take `COC(=O)[C@H]1[C@H]2C[C@H]3c4[nH]c5ccccc5c4CCN3C[C@H]2CC[C@@H]1O`: the inhibition is 50.6% (active).

For the compound `CNCCCN1c2ccccc2CCc2ccccc21`, the inhibition is 34.2% (active).

As to `Cc1ccc(=O)n(-c2ccccc2)c1`, the inhibition is 2.4% (active).

Regarding `O=C(O)CN(CCOCCOCCN(CC(=O)O)CC(=O)O)CC(=O)O`, the inhibition was 13.4% (active).

Regarding `CCOC(=O)C1=C(C)NC(C)=C(C(=O)OC)C1c1cccc(Cl)c1Cl` (stereo not drawn), the inhibition is 6.3% (active).

With `CCO/C([O-])=N/c1c[n+](N2CCOCC2)no1`, the inhibition was -0.8%.

Take `COC1(C2=NCCN2)COc2ccccc2O1` (stereo not drawn): the inhibition is 2.6% (active).

As for `O=C1NCC2(CCN(CCc3ccccc3)CC2)O1`, the inhibition is 10.5% (active).

In the case of `Clc1ccc2nsnc2c1NC1=NCCN1`, the inhibition was -10.4%.

`CN[C@H](CC(=O)O)C(=O)O`: the inhibition is 15.9% (active).

As for `O=C(c1cc(O)c(O)c([N+](=O)[O-])c1)c1ccccc1F`, the inhibition is 83.5% (active).

As for `NC(=O)CC[C@H](N)C(=O)O`, the inhibition was 1.7% (active).

In the case of `O=C1NC(=O)/C(=C/c2ccc(-c3ccc(F)cc3O)o2)S1`, the inhibition was 0%.

`CCN1CCC[C@H]1CNC(=O)c1cc(S(N)(=O)=O)ccc1OC`: the inhibition was 1% (active).

`Fc1ccc(C(c2ccc(F)cc2)N2CCN(C/C=C/c3ccccc3)CC2)cc1`: the inhibition is 5.6% (active).

For the compound `CC(C)(Oc1ccc(CCNC(=O)c2ccc(Cl)cc2)cc1)C(=O)O`, the inhibition is 5.4% (active).

As to `O=C(O)C1CCCNC1` (stereo not drawn), the inhibition was 13.4% (active).

In the case of `O=C(O)c1cc(=O)c2c(Cl)cc(Cl)cc2[nH]1`, the inhibition was 23.5% (active).

Regarding `O=C(O)C1CN(CCCP(=O)(O)O)CCN1` (stereo not drawn), the inhibition is 37% (active).

On to `CNCCCC12CCC(c3ccccc31)c1ccccc12`, for which the inhibition is 1.9% (active).

For `CC(CCc1ccc(O)cc1)NCCc1ccc(O)c(O)c1` (stereo not drawn), the inhibition is 83.4% (active).

In the case of `Cc1cccc(C#Cc2ccccc2)n1`, the inhibition is 15.5% (active).

`CC(C)C(=O)Nc1ccc([N+](=O)[O-])c(C(F)(F)F)c1`: the inhibition was 4.7% (active).

Consider `NS(=O)(=O)c1cc2c(cc1Cl)NC(C1CC3C=CC1C3)NS2(=O)=O` (stereo not drawn), for which the inhibition is 44.4% (active).

In the case of `COc1ccc2c(c1)CCC1C2CC[C@@]2(C)C1CC[C@@H]2NCCCCCCN1C(=O)C=CC1=O` (stereo partly drawn), the inhibition was 7.6% (active).

For the compound `CN(C)CCCC1(c2ccc(F)cc2)OCc2cc(C#N)ccc21` (stereo not drawn), the inhibition is 8.6% (active).

On to `O=c1[nH]cc(F)c(=O)[nH]1`, for which the inhibition is 13.9% (active).

Turning to `N[C@@H](CC(=O)O)C(=O)O`, the inhibition is 20.6% (active).

Consider `O=C(Nc1ccccc1)c1cc([N+](=O)[O-])ccc1Cl`, for which the inhibition was 35.3% (active).

Consider `O=c1[nH]c2cc(Cl)ccc2c(O)c1-c1ccc(Oc2ccccc2)cc1`, for which the inhibition was 8.7% (active).

In the case of `C[C@]12C=CC(=O)C=C1CC[C@H]1[C@@H]3C[C@@H](O)[C@](O)(C(=O)CO)[C@@]3(C)C[C@H](O)[C@@]12F`, the inhibition is 26.2% (active).

On to `Nc1c2c(nc3ccccc13)CCCC2O` (stereo not drawn), for which the inhibition is 4% (active).

Consider `Cc1nc2c(OCc3ccccc3)cccn2c1CC#N`, for which the inhibition is 11.8% (active).

Regarding `C=C1N=C(N=NC2=C(S(=O)(=O)[O-])[C+]=C(S(=O)(=O)[O-])[C+]=C2)[C+](COP(=O)([O-])O)C(C=O)=C1O`, the inhibition was 6.1% (active).

Consider `CN1Cc2c(N)cccc2C(c2ccccc2)C1` (stereo not drawn), for which the inhibition was -2.6%.

Turning to `CC1CNCCN1S(=O)(=O)c1cccc2cnccc12` (stereo not drawn), the inhibition was 37.4% (active).

Turning to `Fc1ccc(C(OCCCc2cnc[nH]2)c2ccc(F)cc2)cc1`, the inhibition was 10.8% (active).

With `COCCc1ccc(OCC(O)CNC(C)C)cc1` (stereo not drawn), the inhibition is -17.5%.

As to `CC(N)C1CCC(C(=O)Nc2ccncc2)CC1` (stereo not drawn), the inhibition was 23% (active).

As for `O=C(O)Cc1ccc(O)c(O)c1`, the inhibition was 52.8% (active).

`COc1ccccc1OCCNCC(O)COc1cccc2[nH]c3ccccc3c12` (stereo not drawn): the inhibition is 11% (active).

Consider `COc1ccc(CCn2nnnc2C2(c3ccc(C)cc3)CC2)cc1`, for which the inhibition was 14.5% (active).

For `CC(O)C(O)[C@H]1CNc2nc(N)[nH]c(=O)c2N1` (stereo partly drawn), the inhibition was -1.8%.

`NC(=O)CNCCC(c1ccccc1)c1ccccc1`: the inhibition is 1.3% (active).

On to `NCCCCCC(=O)O`, for which the inhibition is 40% (active).

For `FC(F)(F)c1ccccc1-n1ccnc1`, the inhibition was -11.4%.

Take `CC(=O)/C=C1\C(=O)N(C)c2ccccc21`: the inhibition was 4.3% (active).

In the case of `OC[C@H]1O[C@@H](n2cnc3c(NC4CCCC4)ncnc32)C(O)[C@H]1O` (stereo partly drawn), the inhibition was 4% (active).

Regarding `CC(C)(C)NCC(O)c1ccc(O)c(CO)c1` (stereo not drawn), the inhibition was 17.3% (active).

With `COc1cc(CC(=O)O)ccc1O`, the inhibition was 4.4% (active).

With `CCC(=O)c1ccc2c(c1)N(CCCN(C)C)c1ccccc1S2`, the inhibition was 96.5% (active).

`CC(C)(C)c1ccc(S(=O)(=O)/C=C/C#N)cc1`: the inhibition is 3.4% (active).

For `O=C(c1ccc(F)cc1)C1CCN(CCn2c(=O)[nH]c3ccccc3c2=O)CC1`, the inhibition is -10.7%.

Turning to `Cc1nc2n(c(=O)c1CCN1CCC(c3noc4cc(F)ccc34)CC1)CCCC2O` (stereo not drawn), the inhibition was 0%.

On to `NC(Cc1cccc(-c2ccccc2CP(=O)(O)O)c1)C(=O)O` (stereo not drawn), for which the inhibition was 5.3% (active).

Take `O=C(CCCCCN1CCN(c2ccccc2-c2ccccc2)CC1)NC1CCCc2ccccc21` (stereo not drawn): the inhibition is 22.8% (active).

Take `C[C@@H](O)[C@H]1C(=O)N2C(C(=O)O)=C(SCCN=CN)C[C@H]12`: the inhibition is 17.6% (active).

Consider `CCCCCCCC/C=C\CCCCCCCC(=O)NCCO`, for which the inhibition is 0.4% (active).

For the compound `NCC(O)c1ccc(O)c(O)c1` (stereo not drawn), the inhibition is 43.6% (active).

Regarding `O=S(=O)(c1cccc2c(I)cccc12)N1CCCNCC1`, the inhibition was 6% (active).

Regarding `NC(CO)C(=O)NNCc1ccc(O)c(O)c1O` (stereo not drawn), the inhibition is 24.2% (active).

Turning to `CC(C(O)c1ccc(O)cc1)N1CCC(Cc2ccccc2)CC1` (stereo not drawn), the inhibition is 4% (active).

With `CC1(C)NC(=O)N(c2ccc([N+](=O)[O-])c(C(F)(F)F)c2)C1=O`, the inhibition was -8.3%.

Turning to `COC(=O)C1=C(C)NC(C)=C([N+](=O)[O-])C1c1ccccc1C(F)(F)F` (stereo not drawn), the inhibition was 59.9% (active).

`CCCOC(=O)c1c(-c2ccccc2)nc(CC)c(C(=O)SCC)c1CCC`: the inhibition is -2.7%.

For the compound `CC(C)ON([C@@H](C(=O)NO)C(C)C)S(=O)(=O)c1ccc(-c2ccccc2)cc1`, the inhibition was 8.1% (active).

`NC[C@@H]1O[C@H](c2ccccc2)Cc2c1ccc(O)c2O`: the inhibition was 71.1% (active).

Regarding `CC(C)(Sc1ccc(CCN(CCCCC2CCCCC2)C(=O)NC2CCCCC2)cc1)C(=O)O`, the inhibition is 3% (active).

Turning to `O=C(O)c1cccnc1C(=O)O`, the inhibition was 5.1% (active).

Turning to `COC1=C(OC)C(=O)c2ccccc2C1=O`, the inhibition was 37.3% (active).

Turning to `N=C(N)SCCc1ccc(CCSC(=N)N)cc1`, the inhibition was 9% (active).

With `COc1cc2nc(N3CCN(C(=O)C4CCCO4)CC3)nc(N)c2cc1OC` (stereo not drawn), the inhibition was 8.6% (active).

On to `CN1CCN(C2Cc3ccccc3Sc3ccc(Cl)cc32)CC1` (stereo not drawn), for which the inhibition was 1.9% (active).

On to `COc1ccc(CCN(C)CCCC(C#N)(c2ccc(OC)c(OC)c2)C(C)C)cc1OC` (stereo not drawn), for which the inhibition was 9.1% (active).

For the compound `CCc1ccc2c(-c3cccc(Cl)c3)nc(=O)n(CC)c2n1`, the inhibition is 20% (active).

On to `O=C(O)CCCCCCCC(=O)O`, for which the inhibition is 11.4% (active).

In the case of `O=c1cc(-c2ccccc2)[nH]c2nc(Cl)ccc12`, the inhibition was 2.9% (active).

For `CC(C)NCC(O)c1cc(O)cc(O)c1` (stereo not drawn), the inhibition is 8.3% (active).

In the case of `CNC(=O)Oc1ccc2c(c1)[C@]1(C)CCN(C)[C@@H]1N2C`, the inhibition was 17.7% (active).

On to `COc1ccc2c(c1)c(CC(=O)O)c(C)n2C(=O)c1ccccc1`, for which the inhibition is 9% (active).

As for `N[C@H](C(=O)O)[C@H]1C[C@@H]1C(=O)O`, the inhibition was 20.9% (active).

With `O=C1Cc2cc(CCN3CCN(c4nsc5ccccc45)CC3)c(Cl)cc2N1`, the inhibition is -10.1%.

As for `CC1=C(C(=O)O)N2C(=O)[C@@H](NC(=O)C(N)C3=CCC=CC3)[C@H]2SC1` (stereo partly drawn), the inhibition is 20.2% (active).

For `CCn1c(=O)[nH]c2cc(Cl)c(Cl)cc21`, the inhibition was 20.4% (active).

For the compound `CN1CC(O)C(O)C(O)C1CO` (stereo not drawn), the inhibition was 11.1% (active).

As to `CCN(CC)CC(=O)Nc1c(C)cccc1C`, the inhibition was 6.5% (active).

As for `COc1ccccc1N1CCN(CCN2C(=O)CC3(CCCC3)CC2=O)CC1`, the inhibition is 61.3% (active).

Turning to `CCCCCCCCCCCCCCC[C@H](O)[C@H](N)CO`, the inhibition was 18.5% (active).

`CC(C)NC[C@H](O)COc1cccc2ccccc12`: the inhibition was -5.6%.

Take `CCCn1c(=O)c(C)cn2nc(N)nc12`: the inhibition is 12.2% (active).
